# In PubChem BioAssay (NCATS):
# Results filed as inconclusive are left out. A call without a number means that no potency is given here. Active and inactive are the calls of the source. Unless noted, the call rests on the fitted dose curve; in most records, active means well fitted curve in the direction sought with a large enough effect; inconclusive means small, poorly fitted or top-dose-only effect, or another doubt; inactive means no such curve, though single readings can be large; an effect the other way counts as inactive or inconclusive.
# Key:
# [1] = target: Thioredoxin reductase 1, cytoplasmic (Rattus norvegicus) (UniProt O89049); assay: qHTS Assay for Inhibitors of Mammalian Selenoprotein Thioredoxin Reductase 1 (TrxR1) (AID 488773); conditions: Potency: inhibition;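 further: drop in NADPH fluorescence over an 8 min run after selenite addition; series mostly up to about 57 µM; nearly all actives have a fitted effect of over 40% in size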
# Summary of the method: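 Inhibition is scored from the loss of NADPH fluorescence between first and last reads of an 8-min kinetic run. Selenite (400 uM) was the substrate, added after 15 min compound preincubation at room temperature.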
# [2] = target: Flap endonuclease 1 (Homo sapiens) (UniProt P39748); assay: qHTS Validation Assay for the Inhibitors of Human Flap endonuclease 1 (FEN1) (AID 488816); further: potency means the concentration at half of the fitted maximal effect
# Summary of the method: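 qHTS format: compounds and 10 nM FEN1 incubated 15 min at room temperature before adding 50 nM substrate. Cleavage followed by reads at 0 and 15 min; normalized data fitted to a four-parameter Hill curve.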
# [3] = target: Chromobox protein homolog 1 (Homo sapiens) (UniProt P83916); assay: qHTS Validation Assay for Inhibitors of HP1-beta Chromodomain Interactions with Methylated Histone Tails (AID 488953);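 further: loss of AlphaScreen luminescence from HP1-beta binding biotinylated H3K9me3 peptide; series mostly up to about 110 µM; nearly all actives have a fitted effect of over 50% in size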
# Summary of the method: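 Disruption of preformed HP1-beta:H3K9me3 peptide complexes (both 50 nM, PBS pH 7.4 with 0.01% Tween-20) is measured by AlphaScreen after 30 min compound exposure at room temperature, using streptavidin donor and nickel chelate acceptor beads at 10 ug/mL final.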
# [4] = target: Methanococcus maripaludis chaperonin (MmCpn) (UniProt Q6LX38); assay: High-Throughput Screening for Modulators of Cytosolic Chaperonin Activity: MmCpn Primary Screen (AID 488978);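 further: 50 nM MmCpn enzyme hydrolysing 30 µM ATP at 37 °C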
# Summary of the method: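 Steps: chaperonin 50 nM final; add compound, 5 min RT; start with ATP, 30 uM final; hold 10 min at 37C; add ADP Transcreener HTRF reagent, 5 min; read ex 320, em 590 and 665 nm.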
# [5] = target: D(1A) dopamine receptor (Homo sapiens) (UniProt P21728); assay: HTS Assay for Allosteric Agonists of the Human D1 Dopamine Receptor: Primary Screen for Agonists (AID 488981)
# Summary of the method: (§1)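 Calcium flux in an inducible, force-coupled HEK293 Trex D1 line (overnight at 30 C): agonist mode is the 180 s kinetic read after compound; potentiator mode is the following 180 s read after dopamine at EC20.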
# [6] = target: D(1A) dopamine receptor (Homo sapiens) (UniProt P21728); assay: HTS Assay for Allosteric Agonists of the Human D1 Dopamine Receptor: Primary Screen for Potentiators (AID 488982)
# Summary of the method: as §1
# [7] = target: ATP-dependent 6-phosphofructokinase (Trypanosoma brucei brucei) (UniProt O15648); assay: qHTS Assay to Find Inhibitors of T. brucei phosphofructokinase: hit validation (AID 492961);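 further: luminescence reports ADP formed as PFK phosphorylates fructose-6-phosphate with ATP; series mostly up to about 51 µM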
# Summary of the method: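 In this biochemical qHTS validation, titrated compounds were tested against 1.25 nM PFK with 0.1 mM ATP and 0.5 mM F6P. Percent activity came from controls lacking or containing enzyme.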
# [8] = Nrf2 qHTS screen for inhibitors: Validation (AID 493153; active means well fitted inhibition curve with a large enough effect in the main read-out, with a control signal flat, not every such curve was filed as active); conditions: Potency: luciferase luminescence; viability change: measured here: cytotoxicity max response
# Summary of the method: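 A549 ARE_Fluc, 5% FBS OPTI-MEM; cpd titration, 18-24 h, 37°C/5% CO2. Read 1: CellTiter-Fluor (Ex 405/Em 525), cytotox. Read 2: luciferase lum, Nrf2 activity.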
# [9] = qHTS for Inhibitors of Cell Surface uPA Generation: Validation Assay (AID 493164);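 further: RAW 264.7 macrophage cells exposed to compound for 18 h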
# Summary of the method: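 ATP-Lite luminescence read-out: ATP remains high when uPA activity-dependent LF translocation into the cytoplasm is blocked. RAW 264.7 cells, 18 h compound exposure at 37 C; 7-point titration, 2.45 nM to 38.3 uM final.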
# [10] = target: Peptidyl-prolyl cis-trans isomerase NIMA-interacting 1 (Homo sapiens) (UniProt Q13526); assay: qHTS Validation Assay to Find Inhibitors of Pin1 (AID 504536; active means well fitted inhibition curve with a large enough effect in the polarisation, with a control signal flat, not every such curve was filed as active; the % refers to the polarisation)
# Summary of the method: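 Fluorescence polarization competition: compounds (titration) displace HiFluor-488-labeled Pin1-1b peptide from Pin1 (0.3 uM final) in pH 7.5 HEPES buffer with DTT, 10 min at room temperature; %Activity normalized to no-enzyme wells, curves fitted.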
# [11] = target: Phosphoglycerate kinase, glycosomal (Trypanosoma brucei brucei) (UniProt P07378); assay: qHTS Validation Assay to Find Inhibitors of Phosphoglycerate Kinase (AID 504547)
# Summary of the method: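 Luminescence end-point (Kinase-Glo Plus, 10 min) after a 60 min room-temperature coupled reaction. GAPDH at 100nM final supplies 1,3-BPG to PGK. Buffer: 100mM TEA pH 7.6, 5mM MgCl2, 0.01% Tween-20. Wells lacking PGK served as controls.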
# [12] = target: phosphoglycerate mutase (Leishmania major) (UniProt Q4Q090); assay: qHTS Validation Assay to Find Inhibitors of Phosphoglycerate Mutase (AID 504548); conditions: Potency: inhibition qHTS;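 further: end-point luminescence from Kinase-GloPlus after the PGAM reaction; series mostly up to about 58 µM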
# Summary of the method: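 Inhibition of L. major PGAM was assessed by Kinase-GloPlus luminescence following a 45-minute room-temperature reaction with enzyme at 1.25nM final.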
# [13] = target: Ubiquitin carboxyl-terminal hydrolase 1 (Homo sapiens) (UniProt O94782); assay: Inhibitors of USP1/UAF1: Pilot qHTS (AID 504865); further: nearly all actives have a fitted effect of over 35% in size; further: potency means the concentration at half of the fitted maximal effect
# Summary of the method: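 In 50mM HEPES pH 7.8 containing 0.5mM EDTA, 1mM TCEP, 0.1 mg/ml BSA and 0.01% Tween-20, 1nM USP1/UAF1 is exposed to compound for 15 min, then Ub-Rho (150nM final) is added and fluorescence is read over time.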
# [14] = qHTS for Inhibitors of ATXN expression: Validation of Cytotoxic Assay (AID 588349)
# Summary of the method: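 Titrated compounds are added to cultured HEK293 cells, which are then held at 37 degrees C for 72 hr; loss of intracellular ATP, measured with CellTiter Glo, indicates toxicity.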
# [15] = target: Thyrotropin receptor (Homo sapiens) (UniProt P16473); assay: qHTS Assay for Antagonists of the Thyroid Stimulating Hormone Receptor (AID 488980); further: series mostly up to about 58 µM
# Summary of the method: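 Readout is cAMP by HTRF competition between cellular cAMP and cAMP-d2 for a cryptate-labelled antibody. Antagonism was assessed in TSHR-transfected HEK293 cells stimulated with 4 nM TSH (EC80, final) in the presence of RO 20-1724.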
# [16] = Validation screen for small molecules that induce genotoxicity in human embryonic kidney (HEK293T) cells expressing luciferase-tagged ELG1 (AID 493106)
# Summary of the method: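 Cells were dispensed at 2,000 per well, then 23 nL compound or DMSO was pinned in. After 16 hr at 37 °C and 5% CO2, ONE-Glo reagent was added. Luciferase activity was measured following 30 min at room temperature.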
# [17] = target: Thyrotropin-releasing hormone receptor (Homo sapiens) (UniProt P34981); assay: qHTS for Small Molecule Agonists and Allosteric Enhancers of Human TRH Receptor: Validation Screen for Agonists (AID 493127;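 active means calcium activation more than 3 SD above the typical response in the agonist read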;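 further: intracellular calcium rise by fluo-8 fluorescence before TRH EC20 addition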); conditions: TRH receptor agonist cell assay; at 2 µM; stronger effect = higher value
# Summary of the method: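 Compounds are added by online pintool to dye-loaded TRHR cells while fluorescence is recorded every second. A rise in calcium signal during the agonist read marks activation; a later 10 nM TRH addition (EC20) serves the separate enhancer mode.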
# [18] = target: Galactokinase (Homo sapiens) (UniProt P51570); assay: qHTS Validation Assay for Inhibitors of Human Galactokinase (GALK) (AID 493189)
# Summary of the method: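 5 nM GALK / 100 uM galactose / 35 uM ATP, 20 mM HEPES pH8.0, 5 mM MgCl2, 60 mM NaCl, 1 mM DTT, 0.01% BSA (final). RT 1 h; Kinase-Glo Plus luminescence.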
# [19] = Validation screen for small molecules that induce DNA re-replication in SW480 colon adenocarcinoma cells (AID 504364); further: potency means the concentration at half of the fitted maximal effect
# Summary of the method: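 Image-based qHTS: compounds were incubated with SW480 cells for 48 hr, nuclei stained with Hoechst, and per-nucleus fluorescence intensity scanned to flag cells with excess DNA content.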
# [20] = target: DNA dC->dU-editing enzyme APOBEC-3G (Homo sapiens) (UniProt Q9HC16); assay: qHTS for inhibitors of Vif-A3G interactions: Validation (AID 588379)
# Summary of the method: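 Yellow fluorescence (Ex 488, Em 500-530) of Vif-coexpressing HeLa A3G-eYFP cells, scanned by Acumen cytometer, reports blocked A3G degradation. Cells plated at 700/well overnight at 37 deg C before compound addition, then a further overnight compound incubation at 37 deg C.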
# Sequence of Galactokinase (Homo sapiens) (P51570 whole entry, looked up): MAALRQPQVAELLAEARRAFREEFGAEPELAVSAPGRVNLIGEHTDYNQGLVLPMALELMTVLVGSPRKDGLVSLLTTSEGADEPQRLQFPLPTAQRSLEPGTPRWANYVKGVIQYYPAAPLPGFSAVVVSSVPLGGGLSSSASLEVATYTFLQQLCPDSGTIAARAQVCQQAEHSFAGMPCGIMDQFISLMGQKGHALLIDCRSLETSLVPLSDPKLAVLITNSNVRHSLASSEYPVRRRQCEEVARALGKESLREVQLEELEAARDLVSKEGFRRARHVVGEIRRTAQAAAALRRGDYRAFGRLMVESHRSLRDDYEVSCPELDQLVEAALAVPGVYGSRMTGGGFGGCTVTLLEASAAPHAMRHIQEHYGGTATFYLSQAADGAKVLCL
# Sequence of Chromobox protein homolog 1 (Homo sapiens) (P83916 whole entry, looked up): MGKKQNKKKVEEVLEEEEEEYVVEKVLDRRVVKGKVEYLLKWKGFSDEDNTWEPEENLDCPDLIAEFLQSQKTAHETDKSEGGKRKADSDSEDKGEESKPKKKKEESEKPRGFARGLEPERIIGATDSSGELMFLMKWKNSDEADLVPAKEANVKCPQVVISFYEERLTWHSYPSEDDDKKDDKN
# Sequence of Ubiquitin carboxyl-terminal hydrolase 1 (Homo sapiens) (O94782 whole entry, looked up): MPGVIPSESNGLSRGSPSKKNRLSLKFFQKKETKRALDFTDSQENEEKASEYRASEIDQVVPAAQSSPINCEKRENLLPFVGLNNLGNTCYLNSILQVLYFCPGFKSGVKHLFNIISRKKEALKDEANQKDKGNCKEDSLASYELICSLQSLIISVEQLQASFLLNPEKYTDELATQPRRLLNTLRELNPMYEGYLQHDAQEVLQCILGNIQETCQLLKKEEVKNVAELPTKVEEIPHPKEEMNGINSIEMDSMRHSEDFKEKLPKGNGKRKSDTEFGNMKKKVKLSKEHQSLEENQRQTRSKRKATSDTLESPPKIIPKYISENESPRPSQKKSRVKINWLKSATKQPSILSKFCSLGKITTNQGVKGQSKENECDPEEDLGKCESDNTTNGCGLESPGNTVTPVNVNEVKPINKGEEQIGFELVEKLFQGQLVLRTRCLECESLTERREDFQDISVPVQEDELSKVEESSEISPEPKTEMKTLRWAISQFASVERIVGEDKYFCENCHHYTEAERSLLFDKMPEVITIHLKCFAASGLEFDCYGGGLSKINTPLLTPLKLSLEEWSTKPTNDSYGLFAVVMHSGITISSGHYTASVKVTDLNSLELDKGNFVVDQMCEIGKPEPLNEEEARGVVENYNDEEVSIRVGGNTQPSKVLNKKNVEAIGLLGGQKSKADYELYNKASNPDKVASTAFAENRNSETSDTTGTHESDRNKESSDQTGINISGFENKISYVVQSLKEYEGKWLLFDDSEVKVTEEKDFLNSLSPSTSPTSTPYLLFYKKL
# Sequence of Flap endonuclease 1 (Homo sapiens) (P39748 whole entry, looked up): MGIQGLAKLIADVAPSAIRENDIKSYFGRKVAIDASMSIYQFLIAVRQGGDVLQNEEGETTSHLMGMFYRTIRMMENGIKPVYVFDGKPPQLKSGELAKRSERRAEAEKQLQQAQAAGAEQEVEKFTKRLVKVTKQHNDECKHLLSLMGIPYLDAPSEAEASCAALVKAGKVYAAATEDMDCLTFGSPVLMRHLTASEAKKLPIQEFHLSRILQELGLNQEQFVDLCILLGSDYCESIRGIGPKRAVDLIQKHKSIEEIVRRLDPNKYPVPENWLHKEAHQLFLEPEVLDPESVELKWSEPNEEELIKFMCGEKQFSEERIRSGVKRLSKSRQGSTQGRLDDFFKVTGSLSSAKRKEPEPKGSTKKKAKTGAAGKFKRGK
# Sequence of D(1A) dopamine receptor (Homo sapiens) (P21728 whole entry, looked up): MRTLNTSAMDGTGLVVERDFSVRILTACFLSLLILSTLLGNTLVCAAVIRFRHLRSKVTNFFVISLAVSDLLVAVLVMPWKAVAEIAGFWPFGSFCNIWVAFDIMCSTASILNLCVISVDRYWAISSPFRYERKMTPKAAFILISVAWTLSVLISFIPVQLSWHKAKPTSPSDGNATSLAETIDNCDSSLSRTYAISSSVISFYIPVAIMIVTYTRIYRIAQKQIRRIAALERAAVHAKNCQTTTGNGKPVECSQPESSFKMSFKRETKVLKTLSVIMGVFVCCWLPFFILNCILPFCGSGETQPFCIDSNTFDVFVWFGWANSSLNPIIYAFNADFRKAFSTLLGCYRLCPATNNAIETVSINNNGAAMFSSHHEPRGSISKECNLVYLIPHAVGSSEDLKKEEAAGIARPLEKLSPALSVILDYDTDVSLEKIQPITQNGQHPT
# Sequence of Thyrotropin receptor (Homo sapiens) (P16473 whole entry, looked up): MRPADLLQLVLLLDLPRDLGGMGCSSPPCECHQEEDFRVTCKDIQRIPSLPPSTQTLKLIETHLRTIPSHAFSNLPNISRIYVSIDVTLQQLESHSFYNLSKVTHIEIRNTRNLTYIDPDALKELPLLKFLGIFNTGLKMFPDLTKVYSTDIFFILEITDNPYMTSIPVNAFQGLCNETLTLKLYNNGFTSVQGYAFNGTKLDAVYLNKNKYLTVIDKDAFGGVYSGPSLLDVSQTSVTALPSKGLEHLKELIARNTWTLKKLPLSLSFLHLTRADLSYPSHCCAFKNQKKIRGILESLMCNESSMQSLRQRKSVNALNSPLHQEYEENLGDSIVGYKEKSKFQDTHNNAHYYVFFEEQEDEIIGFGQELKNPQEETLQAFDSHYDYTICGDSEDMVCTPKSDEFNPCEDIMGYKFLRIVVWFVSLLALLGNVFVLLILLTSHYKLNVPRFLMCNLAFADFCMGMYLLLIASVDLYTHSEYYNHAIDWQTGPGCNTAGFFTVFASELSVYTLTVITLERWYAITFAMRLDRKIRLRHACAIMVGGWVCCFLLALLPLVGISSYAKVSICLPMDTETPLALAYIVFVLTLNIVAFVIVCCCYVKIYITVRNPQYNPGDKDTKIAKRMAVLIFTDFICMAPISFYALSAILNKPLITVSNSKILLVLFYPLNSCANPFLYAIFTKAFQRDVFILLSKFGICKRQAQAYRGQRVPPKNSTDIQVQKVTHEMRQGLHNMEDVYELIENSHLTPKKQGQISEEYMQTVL
# Sequence of Methanococcus maripaludis chaperonin (MmCpn) (Q6LX38 1-543): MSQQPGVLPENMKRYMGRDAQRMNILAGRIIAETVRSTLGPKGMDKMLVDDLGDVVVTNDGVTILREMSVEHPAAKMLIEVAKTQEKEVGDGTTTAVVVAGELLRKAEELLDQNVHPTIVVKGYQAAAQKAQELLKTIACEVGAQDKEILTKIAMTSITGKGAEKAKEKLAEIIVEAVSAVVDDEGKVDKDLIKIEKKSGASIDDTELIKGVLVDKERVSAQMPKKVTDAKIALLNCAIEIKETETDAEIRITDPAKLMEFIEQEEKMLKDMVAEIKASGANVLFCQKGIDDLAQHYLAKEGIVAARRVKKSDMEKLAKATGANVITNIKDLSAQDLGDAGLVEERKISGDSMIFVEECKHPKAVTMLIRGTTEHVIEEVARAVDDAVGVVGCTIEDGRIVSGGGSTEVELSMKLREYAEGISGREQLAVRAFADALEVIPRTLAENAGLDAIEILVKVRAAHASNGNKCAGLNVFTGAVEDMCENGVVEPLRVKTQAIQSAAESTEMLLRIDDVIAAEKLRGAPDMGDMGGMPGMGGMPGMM
# Sequence of ATP-dependent 6-phosphofructokinase (Trypanosoma brucei brucei) (O15648 whole entry, looked up): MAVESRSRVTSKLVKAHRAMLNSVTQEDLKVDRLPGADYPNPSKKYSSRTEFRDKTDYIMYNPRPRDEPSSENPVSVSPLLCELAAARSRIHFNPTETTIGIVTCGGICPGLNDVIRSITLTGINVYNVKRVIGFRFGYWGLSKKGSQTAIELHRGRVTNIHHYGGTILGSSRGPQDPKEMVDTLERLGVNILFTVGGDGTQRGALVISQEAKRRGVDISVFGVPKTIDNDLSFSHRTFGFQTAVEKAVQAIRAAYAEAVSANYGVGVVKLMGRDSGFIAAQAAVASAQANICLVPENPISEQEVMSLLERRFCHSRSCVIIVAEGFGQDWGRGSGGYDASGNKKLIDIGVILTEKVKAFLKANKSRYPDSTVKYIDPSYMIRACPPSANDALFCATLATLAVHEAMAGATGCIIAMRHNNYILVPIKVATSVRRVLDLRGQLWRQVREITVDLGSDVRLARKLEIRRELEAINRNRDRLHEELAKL
# Sequence of phosphoglycerate mutase (Leishmania major) (Q4Q090 1-553): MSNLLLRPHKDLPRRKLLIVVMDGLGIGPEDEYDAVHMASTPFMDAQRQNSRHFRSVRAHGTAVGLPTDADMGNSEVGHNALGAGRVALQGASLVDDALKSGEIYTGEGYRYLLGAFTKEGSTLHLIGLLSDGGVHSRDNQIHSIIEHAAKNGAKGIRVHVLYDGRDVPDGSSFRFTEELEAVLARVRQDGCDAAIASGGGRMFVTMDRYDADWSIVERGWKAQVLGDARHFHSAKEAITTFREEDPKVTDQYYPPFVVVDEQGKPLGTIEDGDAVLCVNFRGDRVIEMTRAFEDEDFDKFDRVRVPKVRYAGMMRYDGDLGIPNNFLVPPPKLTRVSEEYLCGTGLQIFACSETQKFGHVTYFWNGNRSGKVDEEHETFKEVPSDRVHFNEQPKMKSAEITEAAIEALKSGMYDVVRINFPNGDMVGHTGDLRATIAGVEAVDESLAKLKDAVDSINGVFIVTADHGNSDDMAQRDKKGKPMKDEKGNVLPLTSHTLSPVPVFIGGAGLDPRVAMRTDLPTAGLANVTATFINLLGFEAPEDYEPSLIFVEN
# Sequence of Thyrotropin-releasing hormone receptor (Homo sapiens) (P34981 whole entry, looked up): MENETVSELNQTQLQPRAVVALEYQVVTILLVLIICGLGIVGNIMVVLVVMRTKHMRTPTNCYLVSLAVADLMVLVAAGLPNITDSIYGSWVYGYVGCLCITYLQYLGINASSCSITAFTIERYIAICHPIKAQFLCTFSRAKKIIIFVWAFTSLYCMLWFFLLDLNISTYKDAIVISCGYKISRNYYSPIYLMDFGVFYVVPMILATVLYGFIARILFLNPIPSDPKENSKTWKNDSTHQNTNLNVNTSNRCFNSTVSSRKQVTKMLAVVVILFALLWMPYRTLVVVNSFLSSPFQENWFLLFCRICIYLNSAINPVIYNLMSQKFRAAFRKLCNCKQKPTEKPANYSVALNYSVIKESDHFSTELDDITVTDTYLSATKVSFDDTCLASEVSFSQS
compound,measurement,setting,value
COc1cc2c(cc1OC)C1CC(=O)C(CC(C)C)CN1CC2 (centres undefined),Potency,[1],inactive
same,Potency,[2],inactive
same,Potency,[3],inactive
same,outcome,[4],inactive
same,outcome,[5],inactive
same,Potency,[6],inactive
same,outcome,[7],inactive
same,Potency,[8],inactive
same,viability change,[8],-5.87%
same,outcome,[9],inactive
same,outcome,[10],inactive
same,Potency,[11],inactive
same,Potency,[12],inactive
same,Potency,[13],inactive
same,outcome,[14],inactive
CC(=O)O[C@H]1C(=O)[C@@]2(C)C([C@H](OC(=O)c3ccccc3)[C@]3(O)C[C@H](OC(=O)[C@H](O)[C@@H](NC(=O)c4ccccc4)c4ccccc4)C(C)=C1C3(C)C)[C@]1(OC(C)=O)CO[C@@H]1C[C@@H]2O (some centres undefined),Potency,[1],inactive
same,Potency,[2],inactive
same,Potency,[3],inactive
same,outcome,[4],inactive
same,outcome,[15],inactive
same,outcome,[5],inactive
same,Potency,[6],inactive
same,Potency,[16],inactive
same,activation,[17],0.562% (inactive)
same,outcome,[9],inactive
same,outcome,[18],inactive
same,Potency,[19],0.0092 µM (active)
same,Potency,[11],inactive
same,Potency,[12],inactive
same,Potency,[13],inactive
CNC[C@H](O)c1ccc(O)c(O)c1,Potency,[2],10.6 µM (active)
same,Potency,[3],inactive
same,outcome,[4],inactive
same,outcome,[15],inactive
same,Potency,[6],inactive
same,outcome,[7],inactive
same,Potency,[16],inactive
same,activation,[17],0.875% (inactive)
same,outcome,[9],inactive
same,outcome,[18],inactive
same,Potency,[19],inactive
same,outcome,[10],inactive
same,Potency,[12],inactive
same,Potency,[13],inactive
same,outcome,[14],inactive
same,outcome,[20],inactive
CC(C)(S)[C@@H](N)C(=O)O,outcome,[7],inactive
same,Potency,[13],inactive
CC1(C)CCC(C)(C)c2cc(NC(=O)c3ccc(C(=O)O)cc3)ccc21,outcome,[7],inactive
Cc1cc2cc3c(C)cc(=O)oc3c(C)c2o1,outcome,[7],inactive
same,Potency,[13],inactive
COC(=O)C1=C(C)NC(C)=C(C(=O)OCCCN2CCC(c3ccccc3)(c3ccccc3)CC2)C1c1cccc([N+](=O)[O-])c1 (centres undefined),outcome,[7],inactive
COc1cc(OC)c(C(=O)CCCN2CCCC2)c(OC)c1,outcome,[7],inactive
same,Potency,[13],inactive
Cc1ncc([N+](=O)[O-])n1CC(C)O (centres undefined),outcome,[7],inactive
same,Potency,[13],inactive
CCC(C)(Oc1ccc(C2(c3ccc(OC(C)(CC)C(=O)O)cc3)CCCCC2)cc1)C(=O)O (centres undefined),outcome,[7],inactive
same,Potency,[13],inactive
Cc1cc(C2CCCCC2)n(O)c(=O)c1,outcome,[7],inactive
O=c1oc2cc(O)ccc2s1,outcome,[7],inactive
same,Potency,[13],inactive
Nc1cc(C(Cl)=C(Cl)Cl)c(S(N)(=O)=O)cc1S(N)(=O)=O,outcome,[7],inactive
CCN(CCO)CCCC(C)Nc1ccnc2cc(Cl)ccc12 (centres undefined),outcome,[7],inactive
same,Potency,[13],inactive
CNC[C@@H](O)[C@@H](O)[C@H](O)[C@H](O)CO,outcome,[7],inactive
same,Potency,[13],inactive
CCOC(=O)c1c(C)n(C)c2ccc(O)cc12,outcome,[7],inactive
same,Potency,[13],inactive
O=C1CCc2ccc(OCCCCN3CCN(c4cccc(Cl)c4Cl)CC3)cc2N1,outcome,[7],inactive
O=C(OC1C[C@H]2CC[C@@H](C1)[N+]21CCCC1)C(O)(c1ccccc1)c1ccccc1 (some centres undefined),outcome,[7],inactive
same,Potency,[13],inactive
Clc1ccc(C(Cn2ccnc2)OCc2ccsc2Cl)c(Cl)c1 (centres undefined),outcome,[7],inactive
C=C(c1ccc(C(=O)O)cc1)c1cc2c(cc1C)C(C)(C)CCC2(C)C,outcome,[7],inactive
same,Potency,[13],22.4 µM (active)
CCCCN(CCCC)CCC(O)c1cc2c(Cl)cc(Cl)cc2c2cc(C(F)(F)F)ccc12 (centres undefined),outcome,[7],inactive
Cc1cc2c(s1)Nc1ccccc1N=C2N1CCN(C)CC1,outcome,[7],inactive
same,Potency,[13],inactive
Cc1cccc(C)c1OCC(=O)N[C@@H](Cc1ccccc1)[C@@H](O)C[C@H](Cc1ccccc1)NC(=O)[C@H](C(C)C)N1CCCNC1=O,outcome,[7],inactive
Oc1ccc(OCc2ccccc2)cc1,outcome,[7],inactive
same,Potency,[13],inactive
O=C(NC(Cc1cc(=O)[nH]c2ccccc12)C(=O)O)c1ccc(Cl)cc1 (centres undefined),outcome,[7],inactive
same,Potency,[13],inactive
Cc1nc2n(c(=O)c1CCN1CCC(c3noc4cc(F)ccc34)CC1)CCCC2,outcome,[15],inactive
same,activation,[17],0.938% (inactive)
same,outcome,[18],inactive
same,Potency,[19],inactive
same,Potency,[13],inactive
CC[C@]1(O)C[C@H]2CN(CCc3c([nH]c4ccccc34)[C@@](C(=O)OC)(c3cc4c(cc3OC)N(C=O)[C@H]3[C@@](O)(C(=O)OC)[C@H](OC(C)=O)[C@]5(CC)C=CCN6CC[C@]43[C@@H]65)C2)C1,outcome,[7],inactive
same,Potency,[13],inactive
